# Experimental data taken from publication PMC5540273 (PLoS ONE, 2017).
# Like-named read-outs stand apart in the source and are kept apart here.
# Key:
# GRK3 = tested on: T1, GRK3; conditions: concentration: 1 μM, replicates: in singlicate; n = 1
# T1 construct: gene ADRBK2
# GRK4 = conditions: concentration: 1 μM, replicates: in singlicate; n = 1
# GRK7 = conditions: concentration: 1 μM, replicates: in singlicate; n = 1
# GSK3A = conditions: concentration: 1 μM, replicates: in singlicate; n = 1
# GSK3B = conditions: n = 1
# HASPIN = tested on: T2, HASPIN; conditions: concentration: 1 μM, replicates: in singlicate; n = 1
# T2 construct: gene GSG2
# HCK = conditions: concentration: 1 μM, replicates: in singlicate; n = 1
# HIPK1 = conditions: concentration: 1 μM, replicates: in singlicate; n = 1
# HIPK2 = conditions: concentration: 1 μM, replicates: in singlicate; n = 1
# HIPK3 = conditions: concentration: 1 μM, replicates: in singlicate; n = 1
# HIPK4 = conditions: concentration: 1 μM, replicates: in singlicate; n = 1
# HPK1 = conditions: concentration: 1 μM, replicates: in singlicate; n = 1
# HUNK = conditions: concentration: 1 μM, replicates: in singlicate; n = 1
# ICK = conditions: concentration: 1 μM, replicates: in singlicate; n = 1
# IGF1R = conditions: concentration: 1 μM, replicates: in singlicate; n = 1
# IKK-alpha = tested on: T3, IKK-alpha; conditions: concentration: 1 μM, replicates: in singlicate; n = 1
# T3 construct: gene CHUK
# IKK-beta = tested on: T4, IKK-beta; conditions: concentration: 1 μM, replicates: in singlicate; n = 1
# T4 construct: gene IKBKB
# IKK-epsilon = tested on: T5, IKK-epsilon; conditions: concentration: 1 μM, replicates: in singlicate; n = 1
# T5 construct: gene IKBKE
# INSRR = conditions: concentration: 1 μM, replicates: in singlicate; n = 1
# INSR = conditions: concentration: 1 μM, replicates: in singlicate; n = 1
# [1] = concentration: 1 μM, replicates: in singlicate
# 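Also: KINOMEscan kinase panel screen.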
compound,measurement,setting,value
CCCCc1nn2ncccc2c1-c1ccnc(NC2CC2)n1 [GW684374],%Inh,GRK3,17%
same,%Inh,GRK4,0%
same,%Inh,GRK7,0%
same,%Inh,GSK3A,4%
same,%Inh,GSK3B; [1],1%
same,%Inh,HASPIN,0%
same,%Inh,HCK,0%
same,%Inh,HIPK1,0%
same,%Inh,HIPK2,0%
same,%Inh,HIPK3,8%
same,%Inh,HIPK4,0%
same,%Inh,HPK1,3%
same,%Inh,HUNK,2%
same,%Inh,ICK,7%
same,%Inh,IGF1R,0%
same,%Inh,IKK-alpha,0%
same,%Inh,IKK-beta,3%
same,%Inh,IKK-epsilon,0%
same,%Inh,INSRR,0%
same,%Inh,INSR,0%
COC(=O)c1cccc(NC(=O)NC2CCN(c3ccnc(Nc4ccc(OC)cc4)n3)C2)c1 (centres unmarked) [GSK1379746],%Inh,GRK3,43%
same,%Inh,GRK4,0%
same,%Inh,GRK7,0%
same,%Inh,GSK3A,0%
same,%Inh,GSK3B; [1],12%
same,%Inh,HASPIN,0%
same,%Inh,HCK,0%
same,%Inh,HIPK1,0%
same,%Inh,HIPK2,0%
same,%Inh,HIPK3,0%
same,%Inh,HIPK4,0%
same,%Inh,HPK1,41%
same,%Inh,HUNK,0%
same,%Inh,ICK,12%
same,%Inh,IGF1R,1%
same,%Inh,IKK-alpha,44%
same,%Inh,IKK-beta,18%
same,%Inh,IKK-epsilon,29%
same,%Inh,INSRR,0%
same,%Inh,INSR,0%
Cn1cncc1C(=O)NC1CCN(c2ccnc(Nc3ccc(F)cc3)n2)C1 (centres unmarked) [GSK1379717],%Inh,GRK3,0%
same,%Inh,GRK4,0%
same,%Inh,GRK7,0%
same,%Inh,GSK3A,12%
same,%Inh,GSK3B; [1],8%
same,%Inh,HASPIN,0%
same,%Inh,HCK,0%
same,%Inh,HIPK1,0%
same,%Inh,HIPK2,0%
same,%Inh,HIPK3,3%
same,%Inh,HIPK4,0%
same,%Inh,HPK1,68%
same,%Inh,HUNK,0%
same,%Inh,ICK,31%
same,%Inh,IGF1R,0%
same,%Inh,IKK-alpha,25%
same,%Inh,IKK-beta,17%
same,%Inh,IKK-epsilon,33%
same,%Inh,INSRR,0%
same,%Inh,INSR,10%
O=C(Nc1n[nH]c2cc(-c3ccsc3)ccc12)C1CC1 [SB-732932],%Inh,GRK3,40%
same,%Inh,GRK4,79%
same,%Inh,GRK7,0%
same,%Inh,GSK3A,38%
same,%Inh,GSK3B; 1 µM,29%
same,%Inh,HASPIN,43%
same,%Inh,HCK,0%
same,%Inh,HIPK1,7%
same,%Inh,HIPK2,26%
same,%Inh,HIPK3,24%
same,%Inh,HIPK4,17%
same,%Inh,HPK1,0%
same,%Inh,HUNK,0%
same,%Inh,ICK,63%
same,%Inh,IGF1R,0%
same,%Inh,IKK-alpha,9%
same,%Inh,IKK-beta,9%
same,%Inh,IKK-epsilon,0%
same,%Inh,INSRR,14%
same,%Inh,INSR,9%
COc1cccc(CNC(=O)NC2CCN(c3ccnc(Nc4ccc(F)cc4)n3)C2)c1 (centres unmarked) [GSK1379723],%Inh,GRK3,37%
same,%Inh,GRK4,6%
same,%Inh,GRK7,5%
same,%Inh,GSK3A,11%
same,%Inh,GSK3B; [1],13%
same,%Inh,HASPIN,0%
same,%Inh,HCK,0%
same,%Inh,HIPK1,0%
same,%Inh,HIPK2,0%
same,%Inh,HIPK3,36%
same,%Inh,HIPK4,0%
same,%Inh,HPK1,40%
same,%Inh,HUNK,0%
same,%Inh,ICK,21%
same,%Inh,IGF1R,4%
same,%Inh,IKK-alpha,44%
same,%Inh,IKK-beta,14%
same,%Inh,IKK-epsilon,0%
same,%Inh,INSRR,18%
same,%Inh,INSR,0%
COc1cccc(C2=C(Nc3cc(Cl)c(O)c(Cl)c3)C(=O)NC2=O)c1 [SB-390767],%Inh,GRK3,28%
same,%Inh,GRK4,1%
same,%Inh,GRK7,0%
same,%Inh,GSK3A,44%
same,%Inh,GSK3B; 1 µM,33%
same,%Inh,HASPIN,0%
same,%Inh,HCK,0%
same,%Inh,HIPK1,0%
same,%Inh,HIPK2,0%
same,%Inh,HIPK3,20%
same,%Inh,HIPK4,0%
same,%Inh,HPK1,43%
same,%Inh,HUNK,0%
same,%Inh,ICK,27%
same,%Inh,IGF1R,5%
same,%Inh,IKK-alpha,37%
same,%Inh,IKK-beta,56%
same,%Inh,IKK-epsilon,0%
same,%Inh,INSRR,0%
same,%Inh,INSR,0%
Cc1cccc2c(-c3ccncn3)c(-c3ccc(F)cc3)nn12 [GW515532],%Inh,GRK3,0%
same,%Inh,GRK4,12%
same,%Inh,GRK7,0%
same,%Inh,GSK3A,1%
same,%Inh,GSK3B; [1],0%
same,%Inh,HASPIN,21%
same,%Inh,HCK,0%
same,%Inh,HIPK1,0%
same,%Inh,HIPK2,0%
same,%Inh,HIPK3,0%
same,%Inh,HIPK4,8%
same,%Inh,HPK1,3%
same,%Inh,HUNK,0%
same,%Inh,ICK,9%
same,%Inh,IGF1R,0%
same,%Inh,IKK-alpha,37%
same,%Inh,IKK-beta,18%
same,%Inh,IKK-epsilon,0%
same,%Inh,INSRR,16%
same,%Inh,INSR,75%
Fc1ccc(-c2nn3cccc(F)c3c2-c2ccncc2)cc1 [GW475620],%Inh,GRK3,0%
same,%Inh,GRK4,26%
same,%Inh,GRK7,0%
same,%Inh,GSK3A,0%
same,%Inh,GSK3B; [1],11%
same,%Inh,HASPIN,5%
same,%Inh,HCK,15%
same,%Inh,HIPK1,0%
same,%Inh,HIPK2,0%
same,%Inh,HIPK3,4%
same,%Inh,HIPK4,22%
same,%Inh,HPK1,0%
same,%Inh,HUNK,0%
same,%Inh,ICK,0%
same,%Inh,IGF1R,47%
same,%Inh,IKK-alpha,0%
same,%Inh,IKK-beta,0%
same,%Inh,IKK-epsilon,14%
same,%Inh,INSRR,0%
same,%Inh,INSR,13%
COc1ccc(CSc2nnc(-c3ccc4nccn4c3)o2)cc1C(F)(F)F,%Inh,GRK3,37%
same,%Inh,GRK4,0%
same,%Inh,GRK7,15%
same,%Inh,GSK3A,93.8%
same,%Inh,GSK3B; [1],93.8%
same,%Inh,HASPIN,32%
same,%Inh,HCK,0%
same,%Inh,HIPK1,31%
same,%Inh,HIPK2,20%
same,%Inh,HIPK3,5%
same,%Inh,HIPK4,6%
same,%Inh,HPK1,0%
same,%Inh,HUNK,0%
same,%Inh,ICK,0%
same,%Inh,IGF1R,0%
same,%Inh,IKK-alpha,10%
same,%Inh,IKK-beta,7%
same,%Inh,IKK-epsilon,11%
same,%Inh,INSRR,8%
same,%Inh,INSR,5%
Cc1nccc(-c2c(-c3ccc(F)cc3)ncn2CCCN2CCOCC2)n1.Cl [SB-282975],%Inh,GRK3,34%
same,%Inh,GRK4,0%
same,%Inh,GRK7,23%
same,%Inh,GSK3A,23%
same,%Inh,GSK3B; [1],17%
same,%Inh,HASPIN,23%
same,%Inh,HCK,8%
same,%Inh,HIPK1,0%
same,%Inh,HIPK2,0%
same,%Inh,HIPK3,14%
same,%Inh,HIPK4,50%
same,%Inh,HPK1,3%
same,%Inh,HUNK,16%
same,%Inh,ICK,39%
same,%Inh,IGF1R,3%
same,%Inh,IKK-alpha,14%
same,%Inh,IKK-beta,12%
same,%Inh,IKK-epsilon,0%
same,%Inh,INSRR,11%
same,%Inh,INSR,3%
